The results in this text go back to PubChem BioAssay AID942 (National Center for Advancing Translational Sciences (NCATS), 2007).

Inconclusive results are not listed. Values without a mark were called inactive. The source made the active and inactive calls. Calls come from the whole dose curve.

A short description of this experiment: Confirmation Concentration-Response Assay for Anthrax Lethal Toxin Internalization. Conditions: FRET ratio (460/530 nm); series mostly up to 46.1 µM; activity change, negative = inhibition: at the top concentration.
In the case of `O=C(Nc1ccc([N+](=O)[O-])cc1Cl)c1cc(Cl)cc(Cl)c1O`, the Potency is 3980 nM (active). Still for that read-out and setting: to `COc1cc([C@@H]2c3cc4c(cc3[C@H](OC(C)=O)[C@H]3COC(=O)[C@H]23)OCO4)cc(OC)c1OC` belongs 794 nM (active).

On to `COc1ccc2c(c1OC)C(=O)OC2CC(=O)c1ccc2c(c1)OCO2` (stereo unspecified), for which the “activity change, negative = inhibition” value was -21.2%. With `Cc1ccc2oc(=O)c3cnn(CC(=O)N4CCN(c5ccccc5)CC4)c3c2c1`, the Potency was 5010 nM (active).

`COc1cc([C@@H]2c3cc4c(cc3[C@H](O)[C@H]3COC(=O)[C@H]23)OCO4)cc(OC)c1OC`: the Potency is 794 nM (active). Same read-out and setting: for `O=C(Nc1ccc([N+](=O)[O-])cc1Cl)c1ccccc1O` the value was 6310 nM (active).

Turning to `COc1ccc(C2C3=C(COC3=O)Oc3cc4c(cc32)OCO4)cc1OC` (stereo unspecified), the “activity change, negative = inhibition” value is -26.6%. The same measure, in the same setting: to `COc1ccc2c(c1OC)C(=O)OC2c1ccc(O)cc1` (stereo unspecified) belongs -11.6%. For the compound `Cc1ccc2c(c1)-c1c(cnn1CC(=O)Nc1ccccc1N1CCN(C)CC1)CO2`, the Potency was 3980 nM (active).

On to `Nc1ccc(NC(=O)c2cc(Cl)ccc2O)c(Cl)c1`, for which the “activity change, negative = inhibition” value was 6.15%. Turning to `O=C(Nc1c(Cl)cc([N+](=O)[O-])cc1Cl)c1cc(Cl)cc(Cl)c1O`, the Potency is 10000 nM (active). Still for that read-out and setting: for `Cc1ccc2oc(=O)c3cnn(CC(=O)Nc4ccccc4N4CCN(C)CC4)c3c2c1` the value was 2000 nM (active). Consider `COc1ccc(Cl)cc1C(=O)Nc1ccc([N+](=O)[O-])cc1Cl`, for which the “activity change, negative = inhibition” value is -44.4%. Regarding `COc1cc2c(O)c3c(c(-c4ccc5c(c4)OCO5)c2cc1OC)C(=O)OC3`, the Potency was 50.1 nM (active).

Turning to `COc1cc2c(OC(C)=O)c3c(c(-c4ccc5c(c4)OCO5)c2cc1OC)C(=O)OC3`, the Potency was 39.8 nM (active).

With `O=C(Nc1ccc([N+](=O)[O-])cc1Cl)c1cc(Br)ccc1O`, the Potency was 794 nM (active).
